Measurements as given in PubChem BioAssay (Tox21).
Unmarked numbers belong to inactive results. Results filed as inconclusive are left out. Where a call stands in place of a potency, no number is given. Active and inactive are the calls of the source. Unless noted, calls follow the shape of the full dose curve.

Assays:
[1] = Nuclear factor erythroid 2-related factor 2/antioxidant responsive element (Nrf2/ARE) small molecule agonists: qHTS cell viability counter screen in human keratinocytes (AID 1919968; active = well fitted curve in the direction sought with a large enough effect in the repeat runs; an effect the other way counts as inactive or inconclusive; also: nearly all actives have a fitted effect of over 55% in size)
Procedure, shortened: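 Cytotoxicity was multiplexed with the Nrf2/ARE luciferase assay in the same wells. Stably transfected HaCaT keratinocytes were treated with test compounds for 23 h at 37 C. Cell viability was then measured by CellTiter-Fluor fluorescence.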

[2] = biological target: Gonadotropin-releasing hormone receptor (Homo sapiens) (UniProt P30968); assay: Human gonadotropin-releasing hormone receptor (GnRHR) small molecule agonists, calcium flux assay in GnRHR-HEK293 cells (AID 1920063); also: nearly all actives have a fitted effect of over 35% in size
Chain of Gonadotropin-releasing hormone receptor (Homo sapiens) (P30968 whole entry, looked up): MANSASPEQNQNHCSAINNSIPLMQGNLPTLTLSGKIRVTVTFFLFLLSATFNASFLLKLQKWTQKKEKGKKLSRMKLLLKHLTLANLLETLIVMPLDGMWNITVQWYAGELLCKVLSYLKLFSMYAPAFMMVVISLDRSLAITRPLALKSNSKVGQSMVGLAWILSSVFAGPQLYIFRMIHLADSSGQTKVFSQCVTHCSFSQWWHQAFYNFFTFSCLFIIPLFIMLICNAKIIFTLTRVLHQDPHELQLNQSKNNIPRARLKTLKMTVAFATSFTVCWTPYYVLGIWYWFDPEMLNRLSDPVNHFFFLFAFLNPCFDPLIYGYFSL
Procedure, shortened: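 Agonist activity was measured as intracellular calcium flux in HEK293 cells engineered to stably express human GnRHR. After dye loading for 1 hour at 37 C, compounds in DMSO were added and fluorescence was followed for 3 minutes.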

[3] = biological target: KiSS-1 receptor (Homo sapiens) (UniProt Q969F8); assay: Human kisspeptin (KISS1R) small molecule agonists, calcium flux assay in KISS1R-HEK293 cells (AID 1920064; active = well fitted curve in the direction sought with a large enough effect in the repeat runs; an effect the other way counts as inactive or inconclusive)
Chain of KiSS-1 receptor (Homo sapiens) (Q969F8 whole entry, looked up): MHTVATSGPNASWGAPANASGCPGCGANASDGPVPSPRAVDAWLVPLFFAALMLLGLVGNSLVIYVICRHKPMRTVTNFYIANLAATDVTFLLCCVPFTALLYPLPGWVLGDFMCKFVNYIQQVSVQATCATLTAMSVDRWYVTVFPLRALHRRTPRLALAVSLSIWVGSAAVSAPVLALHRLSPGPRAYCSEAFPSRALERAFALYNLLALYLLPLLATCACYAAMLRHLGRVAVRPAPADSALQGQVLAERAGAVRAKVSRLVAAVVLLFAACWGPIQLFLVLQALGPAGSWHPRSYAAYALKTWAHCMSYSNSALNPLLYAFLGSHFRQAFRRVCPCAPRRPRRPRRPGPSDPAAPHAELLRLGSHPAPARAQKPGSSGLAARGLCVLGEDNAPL
Procedure, shortened: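 Agonist activity is monitored as intracellular calcium rise in engineered HEK293 cells carrying human KISS1R. Cells are dye-loaded for 1 h at 37 C before compound addition, and fluorescence is recorded for 3 min.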

[4] = G protein-coupled receptor (GPCR) small molecule agonists, calcium flux assay: HEK293 wild type cell line counter screen (AID 1920065)
Procedure, shortened: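 Seed cells, incubate 18 h (37 C, 5% CO2); add calcium dye, 1 h at 37 C; pin-transfer compounds, ATP control or DMSO; read fluorescence 480/540 nm each second for 3 min.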

[5] = p53 small molecule agonists, cell-based qHTS assay with human liver microsomes: qHTS cell viability counter screen (AID 1963579); also: nearly all actives have a fitted effect of over 45% in size
Procedure, shortened: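 Luminescent CellTiter-Glo read-out, 30 min at room temperature, gauged cytotoxicity in p53RE-bla cells exposed 16 h at 37 C to DMSO-dissolved compounds with metabolic activation by human liver microsomes and NADPH, each 0.5 mg/mL final.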

[6] = p53 small molecule agonists, cell-based qHTS assay with rat liver microsomes: qHTS cell viability counter screen (AID 1963580); also: nearly all actives have a fitted effect of over 45% in size
Procedure, shortened: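 After the beta-lactamase ratio was read, CellTiter-Glo was added to the same wells and luminescence measured at 30 min; cells had been treated 16 h at 37 C with compounds, rat liver microsomes and NADPH (0.5 mg/mL final each).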

[7] = p53 small molecule agonists, cell-based qHTS assay: qHTS cell viability counter screen (AID 1963581); also: nearly all actives have a fitted effect of over 45% in size
Procedure, shortened: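 Viability was counter-screened in parallel with the p53 agonist reporter by measuring intracellular ATP luminescence in the same HCT-116 p53RE-bla wells after 16 h compound treatment at 37 C.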

[8] = biological target: 5-hydroxytryptamine receptor 2A (Homo sapiens) (UniProt P28223); assay: 5-hydroxytryptamine receptor 2A (HTR2A) small molecule antagonists, cell-based qHTS assay (AID 1963586); also: nearly all actives have a fitted effect of over 45% in size
Chain of 5-hydroxytryptamine receptor 2A (Homo sapiens) (P28223 whole entry, looked up): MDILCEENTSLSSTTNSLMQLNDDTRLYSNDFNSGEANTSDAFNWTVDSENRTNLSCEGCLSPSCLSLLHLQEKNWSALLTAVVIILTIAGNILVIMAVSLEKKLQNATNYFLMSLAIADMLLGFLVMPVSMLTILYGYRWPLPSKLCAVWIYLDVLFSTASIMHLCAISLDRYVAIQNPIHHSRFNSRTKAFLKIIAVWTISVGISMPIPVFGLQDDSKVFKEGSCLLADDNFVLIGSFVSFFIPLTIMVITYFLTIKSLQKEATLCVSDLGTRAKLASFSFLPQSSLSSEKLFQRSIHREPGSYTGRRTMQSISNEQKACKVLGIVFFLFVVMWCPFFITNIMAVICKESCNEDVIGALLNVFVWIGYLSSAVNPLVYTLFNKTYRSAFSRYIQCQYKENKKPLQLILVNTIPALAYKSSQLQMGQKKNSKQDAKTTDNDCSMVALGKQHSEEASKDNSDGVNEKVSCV
Procedure, shortened: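 CHO cells stably expressing human HTR2A were plated for 18 h at 37 C, then loaded with calcium dye for 1 h. Compounds were preincubated 5 min at room temperature before DOI (4 nM solution) was added. Kinetic fluorescence was read for 3 min.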

[9] = biological target: 5-hydroxytryptamine receptor 2A (Homo sapiens) (UniProt P28223); assay: 5-hydroxytryptamine receptor 2A (HTR2A) small molecule agonists, cell-based qHTS assay (AID 1963587); also: nearly all actives have a fitted effect of over 30% in size
Procedure, shortened: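 CHO cells stably expressing human HTR2A, plated 18 h, loaded with calcium dye 1 h at 37 C. Agonist mode: compounds added and intracellular calcium fluorescence recorded kinetically for 2 min at 1 sec intervals.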

[10] = biological target: Muscarinic acetylcholine receptor M1 (Homo sapiens) (UniProt P11229); assay: Cholinergic receptor muscarinic 1 (CHRM1) small molecule antagonists, cell-based qHTS assay (AID 1963588); also: nearly all actives have a fitted effect of over 40% in size; also: potency is read from the fitted curve at half-maximal effect
Chain of Muscarinic acetylcholine receptor M1 (Homo sapiens) (P11229 whole entry, looked up): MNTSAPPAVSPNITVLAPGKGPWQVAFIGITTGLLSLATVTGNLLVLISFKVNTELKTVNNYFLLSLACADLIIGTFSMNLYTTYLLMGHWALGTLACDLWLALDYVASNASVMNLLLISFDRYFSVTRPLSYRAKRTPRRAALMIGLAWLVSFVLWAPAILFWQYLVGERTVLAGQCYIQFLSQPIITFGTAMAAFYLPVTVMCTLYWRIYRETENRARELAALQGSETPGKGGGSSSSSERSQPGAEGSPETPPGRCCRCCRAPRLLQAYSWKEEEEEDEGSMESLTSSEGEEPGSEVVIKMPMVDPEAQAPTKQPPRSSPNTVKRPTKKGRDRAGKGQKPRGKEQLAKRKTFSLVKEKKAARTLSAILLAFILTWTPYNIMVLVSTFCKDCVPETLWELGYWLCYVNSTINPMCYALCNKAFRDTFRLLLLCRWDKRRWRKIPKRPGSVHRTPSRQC
Procedure, shortened: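 Compounds were tested at 15 concentrations in three independent runs. Dye-loaded CHRM1-CHO cells were exposed 5 min at room temperature before stimulation by acetylcholine added at 50nM. Intracellular calcium was read kinetically on FDSS for 3 min.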

[11] = biological target: Muscarinic acetylcholine receptor M1 (Homo sapiens) (UniProt P11229); assay: Cholinergic receptor muscarinic 1 (CHRM1) small molecule agonists, cell-based qHTS assay (AID 1963589); also: nearly all actives have a fitted effect of over 35% in size
Procedure, shortened: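 Cells were plated and incubated 18 h at 37 C/5% CO2, loaded with calcium dye for 1 h at 37 C, then treated with compounds in DMSO. Fluorescence was recorded kinetically at 1 sec intervals.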

[12] = biological target: Beta-2 adrenergic receptor (Homo sapiens) (UniProt P07550); assay: Adrenergic beta2 receptor (ADRB2) small molecule antagonists, cell-based qHTS assay (AID 1963592); also: series mostly up to about 92 µM; nearly all actives have a fitted effect of over 50% in size
Chain of Beta-2 adrenergic receptor (Homo sapiens) (P07550 whole entry, looked up): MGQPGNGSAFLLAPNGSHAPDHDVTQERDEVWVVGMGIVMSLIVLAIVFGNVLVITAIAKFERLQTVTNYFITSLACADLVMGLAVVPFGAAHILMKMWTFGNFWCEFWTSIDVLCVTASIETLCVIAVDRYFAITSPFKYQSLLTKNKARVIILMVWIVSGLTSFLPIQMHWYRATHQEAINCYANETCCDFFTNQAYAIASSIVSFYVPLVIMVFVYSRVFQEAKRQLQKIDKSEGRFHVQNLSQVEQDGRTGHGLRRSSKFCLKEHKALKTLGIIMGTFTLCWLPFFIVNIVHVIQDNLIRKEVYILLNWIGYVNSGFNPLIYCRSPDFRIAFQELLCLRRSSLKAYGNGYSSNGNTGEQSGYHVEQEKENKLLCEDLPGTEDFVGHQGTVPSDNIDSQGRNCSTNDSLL
Procedure, shortened: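 Assay format: CHO-ADRB2 cells, 18-20hr seeding at 37C/5% CO2, then compound plus 1nM isoproterenol agonist mix for 0.5hr RT. Homogeneous time-resolved fluorescence cAMP detection after 1hr, expressed as 665/615 nm ratio.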

[13] = biological target: D(2) dopamine receptor (Homo sapiens) (UniProt P14416); assay: Dopamine D2 receptor (DRD2) small molecule antagonists, cell-based qHTS assay (AID 1963595; active = well fitted inhibition curve with a large enough effect in the signal ratio in the repeat runs, with a control signal flat; the % refers to the signal ratio)
Chain of D(2) dopamine receptor (Homo sapiens) (P14416 whole entry, looked up): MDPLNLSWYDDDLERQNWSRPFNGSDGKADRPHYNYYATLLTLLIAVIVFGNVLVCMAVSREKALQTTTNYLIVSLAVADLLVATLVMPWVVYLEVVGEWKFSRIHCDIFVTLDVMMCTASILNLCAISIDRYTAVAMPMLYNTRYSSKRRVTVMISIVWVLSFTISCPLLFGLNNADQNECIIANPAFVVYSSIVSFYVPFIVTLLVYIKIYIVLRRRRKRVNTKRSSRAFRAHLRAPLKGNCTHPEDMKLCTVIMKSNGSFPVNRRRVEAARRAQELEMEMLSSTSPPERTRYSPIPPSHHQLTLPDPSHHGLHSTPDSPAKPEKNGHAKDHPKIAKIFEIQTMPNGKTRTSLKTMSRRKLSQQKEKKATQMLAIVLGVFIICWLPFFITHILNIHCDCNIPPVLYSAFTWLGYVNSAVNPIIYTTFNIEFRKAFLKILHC
Procedure, shortened: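 HEK293 cells stably expressing DRD2 were preincubated with 0.1 mM Ro20-1724, then with compound for 10 min at room temperature. Cells were stimulated with 200 nM NKH477 plus 12 nM quinpirole for 30 min, and cAMP was read by HTRF.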

[14] = cAMP Responsive Elements (CRE) small molecule agonists, cell-based qHTS assay (AID 1963590)
Procedure, shortened: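 Cells carrying a CRE-driven beta-lactamase reporter (HEK 293T) are seeded, incubated overnight (18 h), and treated with test compounds for 3 h at 37 C; reporter activity is then detected with a FRET substrate after 2 h at room temperature.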

[15] = cAMP Responsive Elements (CRE) small molecule antagonists, cell-based qHTS assay (AID 1963591; active = well fitted inhibition curve with a large enough effect in the signal ratio in the repeat runs, not every such curve was filed as active; the % refers to the signal ratio)
Procedure, shortened: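 Cells (CRE-bla HEK 293T, DMEM with 10% dialyzed FBS and 25 mM HEPES) are seeded and incubated 18 h. Compounds are added with NKH477 agonist at 0.25 uM final for 3 h, then FRET substrate for 2 h.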

[16] = biological target: D(2) dopamine receptor (Homo sapiens) (UniProt P14416); assay: Dopamine D2 receptor (DRD2) small molecule agonists, cell-based qHTS assay (AID 1963594); also: nearly all actives have a fitted effect of over 35% in size
Procedure, shortened: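 HEK293 cells stably expressing human DRD2, pre-treated with PDE inhibitor Ro20-1724 (0.1 mM final) and compound 10 min at room temperature, then stimulated with NKH477 (200nM […]) for 30 min. cAMP read by HTRF (665/620 nm).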

[17] = biological target: Beta-2 adrenergic receptor (Homo sapiens) (UniProt P07550); assay: Adrenergic beta2 receptor (ADRB2) small molecule agonists, cell-based qHTS assay (AID 1963593);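 also: CHO cells stably overexpressing human ADRB2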
Procedure, shortened: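 CHO cells stably over-expressing ADRB2 were plated overnight at 37C, then dosed with compounds plus a stimulation mix containing 100uM IBMX and 25uM Ro-20-1724 for 0.5hr at room temperature. cAMP was measured by HTRF competition, 1hr.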

SMILES	Potency [1]	Potency [2]	Potency [3]	Potency [4]	Potency [5]	Potency [6]	Potency [7]	Potency [8]	Potency [9]	Potency [10]	Potency [11]	Potency [12]	Potency [13]	Potency [14]	Potency [15]	Potency [16]	Potency [17]
Cc1nc2c([nH]1)c(=O)n(C)c(=O)n2Cc1ccco1	inactive	inactive	inactive	inactive	inactive	inactive	inactive	inactive	inactive	inactive	inactive	inactive	inactive	–	–	–	–
O=C=NCC1CCCC(CN=C=O)C1 (centres undefined)	inactive	inactive	inactive	inactive	inactive	inactive	inactive	inactive	inactive	–	inactive	inactive	inactive	inactive	inactive	inactive	–
Cc1cc(C)c(N)cc1C	inactive	inactive	inactive	inactive	inactive	inactive	inactive	inactive	inactive	inactive	inactive	inactive	inactive	inactive	inactive	inactive	–
CC1CCC(CO)CC1 (centres undefined)	inactive	inactive	inactive	inactive	inactive	inactive	inactive	inactive	inactive	inactive	inactive	inactive	inactive	inactive	–	inactive	–
C[C@@H]1C[C@H]2[C@@H]3C[C@H](F)C4=CC(=O)C=C[C@]4(C)[C@@]3(F)[C@@H](O)C[C@]2(C)[C@@]1(O)C(=O)CO	inactive	inactive	inactive	inactive	inactive	inactive	inactive	inactive	inactive	inactive	inactive	inactive	inactive	inactive	–	inactive	–
Cc1ccccc1N=C(N)Nc1ccccc1C	inactive	inactive	inactive	inactive	inactive	inactive	inactive	inactive	inactive	7.35 µM (active)	inactive	inactive	inactive	inactive	–	inactive	–
O=C(Cl)c1ccc([N+](=O)[O-])cc1	inactive	inactive	inactive	inactive	inactive	inactive	inactive	inactive	inactive	inactive	inactive	inactive	–	inactive	inactive	–	–
FC(F)(Cl)C(F)(Cl)Cl	inactive	inactive	inactive	inactive	inactive	inactive	inactive	inactive	inactive	inactive	inactive	inactive	inactive	–	inactive	inactive	–
CCCCCCCC/C=C\CCCCCCCC(=O)OCCO	inactive	inactive	inactive	inactive	inactive	inactive	inactive	inactive	inactive	inactive	inactive	inactive	inactive	–	–	inactive	inactive
CCNC(=O)NCc1cccc(Cl)c1	inactive	inactive	inactive	inactive	inactive	inactive	inactive	inactive	inactive	inactive	inactive	inactive	inactive	inactive	inactive	inactive	inactive
O=C(O)Cn1cnnn1	inactive	inactive	inactive	inactive	inactive	inactive	inactive	inactive	inactive	inactive	inactive	inactive	–	inactive	inactive	inactive	inactive
C=C(C)C(=O)OCCOCCOC(=O)C(=C)C	inactive	inactive	inactive	inactive	inactive	inactive	inactive	inactive	inactive	inactive	inactive	inactive	–	–	–	inactive	inactive
COc1ccc(CCN(C)CCCN2CCc3cc(OC)c(OC)cc3CC2=O)cc1OC	inactive	inactive	inactive	inactive	inactive	inactive	inactive	inactive	inactive	inactive	inactive	inactive	inactive	inactive	inactive	inactive	–
NNC(=O)OCc1ccccc1	inactive	inactive	inactive	inactive	inactive	inactive	inactive	inactive	inactive	inactive	inactive	inactive	inactive	inactive	inactive	inactive	–
C1CCC2(CCCCO2)OC1	inactive	inactive	inactive	inactive	inactive	inactive	inactive	inactive	inactive	inactive	inactive	inactive	inactive	inactive	inactive	inactive	inactive
CSc1ccc(C=O)cc1	inactive	inactive	inactive	inactive	inactive	inactive	inactive	inactive	inactive	inactive	inactive	inactive	inactive	inactive	inactive	–	–
